Only some compounds are listed: those with a hit (about 11% of all), similar ones and a draw of the others.
AMA1 RON2 block – qHTS for Inhibitors of AMA1-RON; Towards Development of Antimalarial Drug Lead: Primary Screen; Potency, µM (series often up to 58.2 µM), without a hit: top-dose activity change, negative = inhibition, actives largely listed as inhibitors; AlphaScreen AMA1-biotinylated RON2 peptide binding; 360,000 tested, 0.2% active;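 also: 0% = vehicle wells and -100% = peptide control; nearly all actives have a fitted effect of over 45% in size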
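AMA1 (3D7) with his tag at 25 nM final met compounds first, then biotinylated RON2 peptide at 25 nM; detection used donor plus acceptor beads, 10 µg/mL apiece, read by AlphaScreen after 30 min at room temperature.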
NS1 function inh – qHTS Assay for Inhibitors of Influenza NS1 Protein Function; 270,000 tested, 0.4% active; Potency, µM (titrated, usually from 46.1 µM), for inactives: at the highest dose activity, positive = more growth; calls by dose curve; also: actives are rising curves; nearly all actives have a fitted effect of over 50% in size
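S. cerevisiae expressing influenza A NS1, grown in glucose, washed, then diluted 1:100 into pH 6.0 -URA galactose medium with 23 nl compound. Growth recovery read as OD600; NS1-free strain serves as control.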
Pf growth 96h – Primary qHTS for delayed death inhibitors of the malarial parasite plastid, 96 hour incubation; P. falciparum luciferase reporter growth, 96 h; Potency, µM (highest dose often 28.7 µM), without a hit: at the highest dose activity change, negative = inhibition, most hits filed as inhibitors; 320,000 tested, 6.9% active; AID 504834, 2011; also: % is scaled to controls: 0 for no effect and ±100 for the full control effect
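96 h incubation, 37 C, 5% CO2, of luciferase-reporter P. falciparum-infected RBCs (2% hematocrit, 0.05% parasitemia final) with test compounds; endpoint luminescence.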
Sm TGR block – qHTS Assay for the Inhibitors of Schistosoma Mansoni Peroxiredoxins. 360,000 tested, 3% active. Potency, µM (doses to about 114 µM), for the others: at the top dose activity change, negative = inhibition, actives largely listed as inhibitors. purified TGR, DTNB reduction, TNB absorbance 405 nm. Schistosoma mansoni thioredoxin glutathione reductase (TGR), Q962Y6; also: % is scaled to controls: 0 for no effect and ±100 for the full control effect; nearly all actives have a fitted effect of over 60% in size
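TGR 20 nM + NADPH 100 uM (dispensed conc.), cpd preinc 15 min RT; start with NADPH (500 uM addition) then DTNB (15 mM addition). Kinetic TNB absorbance, 405 nm filter. Four-parameter Hill fit across titration.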
Pf growth 48h – Primary qHTS for delayed death inhibitors of the malarial parasite plastid, 48 hour incubation; P. falciparum luciferase growth in erythrocytes, 48 h; 310,000 tested, 5.9% active; Potency, µM (doses to about 28.7 µM), for inactives: at the highest dose activity change, negative = inhibition, usual class: inhibitors; also: % is scaled to controls: 0 for no effect and ±100 for the full control effect
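Luciferase-expressing P. falciparum in infected erythrocytes (2% hematocrit, 0.1% parasitemia final) in RPMI 1640/0.5% Albumax were exposed to compound for 48 hours at 37 C, 5% CO2; growth read as luminescence.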
An asterisk follows results filed as active; ! = not confirmed by another sample; [ ] = remark or other dose. Unless noted, calls follow the shape of the dose curve; as a rule, active = well fitted curve in the direction sought with a large enough effect; inconclusive = small, poorly fitted or top-dose-only effect, or another doubt; inactive = no such curve, though single readings can be large; an effect the other way counts as inactive or inconclusive. Potency is read from the fitted curve at half-maximal effect.

CCOC(=O)c1cc2c(=O)n3ccccc3nc2n(C(C)C)c1=NC(=O)c1c(-c2c(F)cccc2Cl)noc1C was read as AMA1 RON2 block 0%, NS1 function inh inconclusive, Pf growth 96h inconclusive, Sm TGR block -10% and Pf growth 48h 3.7µM*.
For CCCCNC(=S)N/N=C/c1sccc1C the results were AMA1 RON2 block 34%, Pf growth 96h inconclusive, Sm TGR block -3% and Pf growth 48h inconclusive.
`CCOC(=O)c1c(NC(=O)C(c2ccccc2)c2ccccc2)sc2c1C1CCN2CC1` gave AMA1 RON2 block -29%, NS1 function inh -5%, Pf growth 96h inconclusive, Sm TGR block 10% and Pf growth 48h 2.1µM*.
For Cc1ccc(NC(=O)c2cnn(-c3ccccc3)c2NC(=O)c2ccco2)cc1C the results were AMA1 RON2 block -3%, NS1 function inh -39%, Pf growth 96h 12µM*, Sm TGR block 9% and Pf growth 48h 63%.
Screening Cc1ccc(C)c(N(C(=O)CNC(=O)c2ccco2)C(C(=O)NC2CCCC2)c2ccncc2)c1 (stereo unspecified) returned AMA1 RON2 block 5%, NS1 function inh -13%, Pf growth 96h inconclusive, Sm TGR block -3% and Pf growth 48h -13%.
`CCN(CC)S(=O)(=O)c1ccc(C(=O)NCC(=O)NCCCc2ccccc2)cc1` gave AMA1 RON2 block 2%, NS1 function inh inconclusive, Pf growth 96h 15%, Sm TGR block -10% and Pf growth 48h 0%.
Screening CN(Cc1ccccc1)c1nc(N)nc(Cl)c1C=O returned AMA1 RON2 block 38%, Pf growth 96h inconclusive, Sm TGR block 2% and Pf growth 48h inconclusive.
`O=C(Nc1cc(C(F)(F)F)ccc1Cl)c1cc(S(=O)(=O)NCc2ccccc2)ccc1F` gave Sm TGR block 2%.
For CC/C(=N\NC(=O)c1nnn(-c2nonc2N)c1-c1ccc2c(c1)OCO2)c1ccccc1 the results were AMA1 RON2 block 22%, NS1 function inh 14%, Pf growth 96h inconclusive, Sm TGR block -1% and Pf growth 48h inconclusive.
Screening CCCCNC(=O)c1cc(-c2cccnc2)nc2ccc(S(=O)(=O)NCCCC)cc12 returned Sm TGR block 12%.
For CCCc1cc(NCc2ccccn2)n2nc(C)c(-c3ccccc3)c2n1 the results were AMA1 RON2 block 96%, NS1 function inh -108%, Pf growth 96h 13µM*, Sm TGR block 0% and Pf growth 48h 2.6µM*.
For O=C(C[n+]1cnn(CC(=O)c2ccc(Cl)cc2Cl)c1)c1ccc([N+](=O)[O-])cc1 the results were AMA1 RON2 block 5%, NS1 function inh inconclusive, Pf growth 96h inconclusive, Sm TGR block 7% and Pf growth 48h 3.7µM*.
Screening Cc1ccc(C(=O)c2cn(Cc3ccc(Cl)cc3)c3nc(C)ccc3c2=O)cc1 returned Pf growth 96h 12µM*, Sm TGR block -18% and Pf growth 48h inconclusive.
Cc1oc(-c2ccccc2F)nc1CS(=O)(=O)CC(=O)N1CCN(Cc2ccccc2)CC1 was read as AMA1 RON2 block 0%, NS1 function inh -36%, Pf growth 96h inconclusive, Sm TGR block 13µM* and Pf growth 48h -25%.
CCSc1ccc([C@@H]2[C@@H]3C(=O)N(C)C(=O)[C@@H]3[C@]3(C(=O)OC)CCCCN23)cc1 was read as AMA1 RON2 block 43%, Pf growth 96h inconclusive, Sm TGR block inconclusive and Pf growth 48h 8.3µM*.
Cc1ccc(CNC(=O)CSc2nc3c(sc4ccccc43)c(=O)n2CCCN2CCCC2)cc1 was read as AMA1 RON2 block 17%, Pf growth 96h 25%, Sm TGR block -6% and Pf growth 48h 10µM*.
COc1ccc(C(=O)OCc2cc(C)ccc2C)cc1S(=O)(=O)N1CCCC1 was read as AMA1 RON2 block -7%[11.6 µM], Pf growth 96h 10µM*, Sm TGR block -2% and Pf growth 48h 7.4µM*.
Screening S=C(S)N1CCCC1 returned AMA1 RON2 block 2%, NS1 function inh -39%, Pf growth 96h inconclusive, Sm TGR block -5% and Pf growth 48h 10µM*.
For CCNC(=S)N1CCC(C(=O)c2ccc(Cl)cc2)CC1 the results were AMA1 RON2 block 4%, NS1 function inh 3%, Pf growth 96h inconclusive, Sm TGR block -6% and Pf growth 48h -1%.
For Cc1ccc(C(=O)N2c3ccccc3N(Cc3ccccc3)C(=O)C2(C)C)cc1 the results were AMA1 RON2 block -4%, NS1 function inh -75%, Pf growth 96h 7.4µM*, Sm TGR block 34% and Pf growth 48h 12µM*.
CS(=O)(=O)Nc1ccc(C(=O)NCCSCc2ccccc2)cc1 was read as AMA1 RON2 block -15%, NS1 function inh 6%, Pf growth 96h 13µM*, Sm TGR block 15% and Pf growth 48h inconclusive.
For CCCCn1c(=NC(=O)c2ccco2)c(C(=O)OCC)cc2c(=O)n3cccc(C)c3nc21 the results were AMA1 RON2 block 0%, NS1 function inh -1%, Pf growth 96h 5.9µM*, Sm TGR block -33% and Pf growth 48h 12µM*.
`CC1OC(OC2CCC3(C)C(CCC4C3CC(O)C3(C)C(C5=CC(=O)OC5)CCC43O)C2)CC(O)C1OC1CC(O)C(OC2CC(O)C(OC3OC(CO)C(O)C(O)C3O)C(C)O2)C(C)O1` (stereo unspecified) gave Pf growth 96h inconclusive and Pf growth 48h -17%.
For Fc1ccc([C@@H]2Nc3ccccc3[C@@H]3C=CC[C@@H]32)cc1 the results were Sm TGR block 5.6µM*.
Screening Cc1cc(C)c(C)c(S(=O)(=O)N2CCN(c3ccc(O)cc3)CC2)c1C returned AMA1 RON2 block inconclusive, Pf growth 96h -6%, Sm TGR block -24% and Pf growth 48h 1%.
`C[C@H](CO)N1C[C@H](C)[C@H](CN(C)C(=O)CCC(F)(F)F)OCc2cnnn2CCCC1=O` gave AMA1 RON2 block -6%.
Screening O=C(NNC(=O)c1ccccc1C(F)(F)F)c1csc(N2CCOCC2)n1 returned AMA1 RON2 block 55%, NS1 function inh -4%, Pf growth 96h -9%, Sm TGR block -1% and Pf growth 48h 11%.
For COc1cc(C(CCN2CCOCC2)c2c(OC)cc(OC)c3c(C)cc(=O)oc23)cc(OC)c1OC (stereo unspecified) the results were AMA1 RON2 block -1%, NS1 function inh 12%, Pf growth 96h inconclusive, Sm TGR block -23% and Pf growth 48h 13µM*.
